Compound activity: PubChem BioAssay, National Center for Advancing Translational Sciences (NCATS)
This is a sample that favours compounds with a hit; in the whole collection about 6% have one here.
D1 PAM – human D1 dopamine receptor positive modulation. P21728. HEK293 TREx D1 cells, calcium flux, dopamine EC20 potentiation. potentiation, % at 10 µM. 360,000 tested, 0.036% active; in the data active = potentiation above about 30%
Target sequence (P21728 whole entry, looked up): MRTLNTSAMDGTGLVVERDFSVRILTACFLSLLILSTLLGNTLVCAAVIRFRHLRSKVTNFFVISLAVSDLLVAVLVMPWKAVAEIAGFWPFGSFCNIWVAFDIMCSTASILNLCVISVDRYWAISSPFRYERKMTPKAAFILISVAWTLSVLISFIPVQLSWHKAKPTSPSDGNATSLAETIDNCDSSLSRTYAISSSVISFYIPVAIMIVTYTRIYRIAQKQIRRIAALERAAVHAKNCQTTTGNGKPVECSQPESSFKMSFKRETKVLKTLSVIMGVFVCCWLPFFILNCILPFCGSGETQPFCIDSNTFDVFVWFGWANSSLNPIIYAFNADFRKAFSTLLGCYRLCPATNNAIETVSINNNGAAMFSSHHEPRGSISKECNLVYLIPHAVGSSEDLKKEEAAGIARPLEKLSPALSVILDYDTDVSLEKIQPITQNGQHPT
D3 ag – D3 dopamine receptor (human) agonism; P35462; D3R DiscoveRx beta-arrestin cells, luminescence, 90 min; max activation, %; 410,000 tested, 0.58% active; AID 652048; in the data active = max activation above about 30%
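Agonist-mode cell screen: cells plated at 1500/well and incubated overnight at 37 °C, then exposed to library compounds for 90 min at 37 °C. Detection reagent was added for 30–60 min at room temperature, and luminescence was read.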
D1 agonist – human D1 receptor agonism; P21728; HEK293 T-REx D1 cells, calcium flux, agonist mode; activation, % at 2 µM; 360,000 tested, 1% active; in the data active = activation above about 30%
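Tetracycline-induced HEK293 TREx D1 cells, force-coupled to calcium signalling, were dye-loaded with a no-wash calcium kit. Compound was pin-added after a 10 s baseline. Fluorescence was read kinetically at 1 cycle/s for 180 s, with calcium rises flagged as agonism.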
DRD3 antagonist – antagonists of human D3 dopamine receptor; AID 652054; D3R cells, DiscoveRx beta-arrestin luminescence, antagonist mode; active compounds read low; max response, negative = inhibition, %; 360,000 tested, 2.5% active; in the data active = max response below about -50%
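Cells plated overnight at 1500 cells/well, then exposed to library compounds with dopamine controls for 90 minutes at 37 degrees C. DiscoveRx reagent added for 30–60 minutes at room temperature; luminescence read, quantitative HTS format.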
D1 antagonist – antagonists of human D1 dopamine receptor; P21728; activity change, negative = inhibition, % at 10 µM; 360,000 tested, 3.2% active; HEK293 TREx D1 cells, calcium flux, dopamine EC80; active compounds read low; in the data active = activity change below about -30%
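Using tetracycline-induced force-coupled D1 Hek293 cells and a calcium dye, signals were followed for 180 s after compound, then for 180 s after EC80 dopamine, to detect inhibitors.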
Hits are given with their value; i = inactive; ? = inconclusive; nt = no result given; ! = not active in a repeat.

SMILES	D1 PAM	D3 ag	D1 agonist	DRD3 antagonist	D1 antagonist
S=c1[nH]nc(-c2ccccc2Cl)n1/N=C/C=C/c1ccco1	i	i	i	i	-35.7
COc1ccc(N2C(=O)CN=C2Nc2nc(C)cc(C)n2)cc1	i	i	i	i	i
Cc1ccc(/C=C2\Oc3c(ccc(O)c3CN3CCN(CCO)CC3)C2=O)cc1	i	i	32.2	i	i
CN1CCN(/C=N/c2c(C#N)cnn2-c2ccccc2)CC1	i	i	i	?	i
COc1ccc(NC(=O)N2CCC(C(=O)c3ccc(F)cc3)CC2)cc1	i	i	i	i	i
O=C(c1cccc(F)c1)N1CCCC(C(=O)N2CCCCCC2)C1 (centres undefined)	i	i	i	i	i
CCN(CC)S(=O)(=O)c1ccc2c(c1)c(=O)c(C(=O)NCc1ccccc1Cl)cn2C	i	i	i	nt	i
Cc1ccccc1NC(=O)c1cc(N)ccc1N1CCCCC1	i	i	i	i	-55
CC(C)CC(=O)NCC1(N(C)C)CCCCC1	i	i	i	nt	i
O=C(CCCc1ccccc1)NC1CC(=O)N(c2ccc(Cl)cc2)C1 (centres undefined)	i	i	i	nt	nt
CCOc1ccc(OCC(=O)NCCS(=O)(=O)N2CCN(c3ccccc3)CC2)cc1	nt	i	nt	i	nt
CC(=O)N1CCc2c(sc3c2c(=O)n(CCc2ccccc2)c(=O)n3Cc2cccc(C)c2)C1	i	i	i	nt	i
O=C(Nc1cccc(Cl)c1)OCCOc1ccccc1	i	i	i	i	-31
Cc1cccc(N2CCN(C(=O)c3nn(C)c4c3CSc3ccccc3-4)CC2C)c1 (centres undefined)	i	i	i	nt	-46
O=C(Nc1ccc(CN2CCCCC2)cc1)c1c(F)c(F)c(F)c(F)c1F	i	i	i	i	i
CCOC(=O)c1oc2ccc(S(=O)(=O)n3nc(-c4cc(OC)cc(OC)c4)cc3N)cc2c1C	i	i	i	nt	i
Cc1ccccc1-c1nc(CS(=O)(=O)CC(=O)NCCc2ccccc2)c(C)o1	i	i	30.7!	i	-31.5!
CCCOc1ccc(C(=O)NNC(=S)NC(=O)c2cccs2)cc1	i	i	104.3	i	i
COc1ccc(-c2cc3ccc(O)c(CN4CCCCC4C)c3oc2=O)cc1OC (centres undefined)	i	i	i	nt	i
COc1cc(CN2CCCC(C(=O)c3ccc(C(C)(C)C)cc3)C2)cc(OC)c1O (centres undefined)	i	i	i	-59	i
CCCCNC(=O)CCCN1C(=O)CCn2nc(-c3cccn3C)cc21	i	i	i	nt	i
Cc1ccc(NC(=O)CN2CCSc3ccc(S(=O)(=O)N4CCCC4)cc32)cc1C	i	i	i	nt	i
COc1ccc(NC(=O)CN(C)CC(=O)N2CCCCCC2)cc1	i	i	i	-65	i
O=C(Cn1nnc(-c2ccc(Cl)cc2)n1)NC1CCN(Cc2ccccc2)CC1	i	i	37	i	-59
O=[n+]1ccn([O-])c2ccccc21	nt	i	nt	nt	nt
SMILES	D1 PAM	D3 ag	D1 agonist	DRD3 antagonist	D1 antagonist
COc1ccc(CC(=O)Nc2ccc(F)c(Cl)c2)cc1S(=O)(=O)N1CCOCC1	i	i	i	i	-35.2
Cc1ccc(-n2ncc3c(N4CCCCCC4)ncnc32)cc1	i	i	i	nt	i
COc1ccc(NC(=O)c2c(NCc3ccc(N(C)C)cc3)sc3c2CCC3)cc1	i	i	i	nt	i
O=C(Nc1ccc2c(c1)OCCO2)C(CCc1ccccc1)N1CCN(c2ccc(F)cc2)CC1 (centres undefined)	nt	i	nt	i	nt
Cc1ccc(S(=O)(=O)N(C)C)cc1NC(=O)COC(=O)CCC1CCCCC1	i	i	i	i	-39
O=C(CSc1ccc(Cl)cc1)N1CCN(c2ncc(C(F)(F)F)cc2Cl)CC1	i	i	i	i	i
CCN(C(=O)CSc1nc(-c2ccccc2)no1)c1cccc(C)c1	i	i	i	nt	i
O=C(C=Cc1ccccc1)CC(c1ccccc1)N1CCOCC1 (centres undefined)	nt	i	nt	-72	nt
O=Cc1ccc(N2CCCC2)o1	i	i	i	i	i
CC(Oc1ccc(Cl)cc1)C(=O)Nc1cccc(S(=O)(=O)N2CCCC2)c1 (centres undefined)	nt	i	nt	i	nt
Nc1nc(SCc2ccc(Cl)cc2Cl)nc2nc3c(cc12)CCCC3	i	i	i	-57	i
CCC(C)NC(=O)CCNS(=O)(=O)c1ccc(Br)cc1 (centres undefined)	i	i	i	i	-93
CCOc1ccc(CCNC(=O)COC(=O)c2ccc(S(=O)(=O)N3CCCC3)cc2)cc1OCC	i	i	i	i	-38
CCOC(=O)c1ccc(NC(=O)CC2C(=O)N(c3ccc(F)cc3)C(=O)N2Cc2ccc3c(c2)OCO3)cc1 (centres undefined)	i	i	i	nt	i
Cc1ccc(-c2nnn(CC(=O)NC3CCN(Cc4ccccc4)CC3)n2)cc1	i	i	31	?	i
Cc1nc2c(OCc3ccc(Cl)cc3Cl)cccn2c1N(C)Cc1cccs1	nt	i	nt	-70.7	nt
CC(=O)c1ccc(S(=O)(=O)NCC(=O)N2CCN(C/C=C/c3ccccc3)CC2)cc1	i	43	i	i	i
Cc1cc(NC(=O)CSCC(=O)Nc2ccccc2OC(F)F)no1	i	i	i	i	i
Nc1c(C(=O)c2ccc(Cl)cc2)sc2c1c(=O)[nH]c(=O)n2-c1ccccc1	i	i	i	i	i
Cc1ccc(NC(=O)CCS(=O)(=O)c2cc(Br)cc3c2N(C(=O)C2CC2)CC3)cc1	i	i	i	nt	i
CC1(C)CC(=O)C(C=Nc2ccccc2Sc2ccccc2)=C(O)C1	i	i	i	-54	i
O=C(NC(c1ccc(Cl)cc1)c1ccsc1)C1CCN(Cc2cccc(C(F)(F)F)c2)CC1 (centres undefined)	nt	i	nt	-92.6	nt
FC(F)C(F)(F)Oc1cccc(-c2n[nH]c(=S)n2Cc2ccccc2)c1	i	i	i	i	-40
C=Cc1ccc(C2=CC(=O)C[C@H](c3ccc(OC)cc3)C2)cc1	i	i	i	-52.1	i
Cc1ccccc1-c1cc(=O)c2c(O)cccc2o1	i	i	i	i	i
SMILES	D1 PAM	D3 ag	D1 agonist	DRD3 antagonist	D1 antagonist
Cc1ccc(C(=O)O)cc1NC(=S)NC(=O)c1ccc(-c2ccccc2)cc1	i	i	i	-52.4	i
COc1ccc(NC(=O)CCc2c(C)nc3c(-c4ccc(F)cc4)c(C)nn3c2C)c(OC)c1	i	i	i	nt	i
COC(=O)CCCC(=O)N1CCCC(CCC(=O)NCc2ccc(F)c(F)c2)C1 (centres undefined)	i	i	i	i	-43.9
Cc1ccccc1C(NC(=O)C1CCN(Cc2ccc(Oc3ccccc3)cc2)CC1)c1ccsc1 (centres undefined)	nt	i	nt	-56	nt
CCc1ccc(NC(=O)C(=O)NCCN2CCN(C(=O)c3ccco3)CC2)cc1	i	72.5	i	i	i
CCOc1ccc(Oc2ccccc2NC(=O)CSCC(=O)Nc2cc(C)on2)cc1	i	i	i	i	-44
